These results are taken from PubChem BioAssay (EPA / NIEHS).

“And” between values parts separate entries of the source, which are not always exact repeats. Identical values can stand only once. The source made the active and inactive calls. How the source made its calls: active means hit-call score of the fitted dose curve at least 0.9, where 1 is the maximum; inactive means score below 0.9.

Read-out in this test: Plasminogen activator inhibitor-1 (PAI1), SERPINE1 (gene 5054)
In words: BSK_KF3CT_PAI1: BioMAP Diversity Plus: KF3CT Assay for Plasminogen activator inhibitor-1 (PAI1) Biomarker Activity (AID 2284252). The following applies: primary human keratinocytes with fibroblasts. The protocol:
BSK_KF3CT is a cell-based, multiplexed-readout assay that uses keratinocytes and foreskin fibroblasts, a human skin primary cell co-culture, with measurements taken at 24 hours after chemical dosing in a 96-well plate.BSK_KF3CT_PAI1 is an assay component measured in the BSK_KF3CT assay. It measures PAI-1 antibody related to regulation of gene expression using ELISA technology.Data from the assay component BSK_KF3CT_PAI1 was analyzed at the endpoint, BSK_KF3CT_PAI1, in the positive analysis fitting direction relative to DMSO as the negative control and baseline of activity. Using a type of binding reporter, gain or loss-of-signal activity can be used to understand protein changes. To generalize the intended target to other relatable targets, this assay endpoint is annotated to the 'cytokine' intended target family, where the subfamily is 'plasmogen activator inhibitor'.
The levels of cell surface (or secreted, indicated by the prefix "s") biomarker endpoints were measured by ELISA. Overt cytotoxicity to cells in confluent adherent cultures (all systems other than the BT system) was assessed by measuring total protein levels using sulforhodamine B (SRB) staining in parallel cultures at the time of biomarker measurements, indicated as SRB endpoints. For proliferation assays for adherent cell types, individual cell types are cultured at sub-confluence and relative cell numbers quantified by SRB staining at time points optimized for each system (48 h: 3C and CASM3C systems; 72 h: BT and HDF3CGF systems; 96 h: SAg system). SRB was performed by staining cells with 0.1% SRB after fixation with 10% TCA and reading wells at 560 nm.Viability and proliferation of PBMC (T cells) was quantified by Alamar Blue reduction for the SAg and BT systems. For PBMC viability (referred to as PBMC Cytotoxicity within the assay endpoint names), cells were plated (75,000/well in a 96-well plate) and then chemical samples added for 1 h before addition of activators, SEB and TSST-1 (20 ng/mL final concentration each). Cells were incubated for 90 h. Then, Alamar Blue (20 uL/well) (Invitrogen, Cat DAL1100) was added for 6 h, and the plates were read with a fluorescence microplate reader at 546/580 nm (excitation/emission). For PBMC proliferation, cells were plated and activated as above but incubated for only 16 h prior to addition of Alamar Blue. Plates were read after 6 h.
On to `C=C(F)C(=O)OC(C(F)(F)F)C(F)(F)F`, for which the result was inactive.

On to `C=C(C)C(=O)OCCC(F)(F)C(F)(F)C(F)(F)C(F)(F)C(F)(F)C(F)(F)C(F)(F)C(F)(F)F`, for which the outcome was inactive.

For `O=C(O)C(F)(F)C(F)(F)C(F)(F)C(F)(F)C(F)(F)C(F)(F)C(F)(F)C(F)F`, the outcome was inactive.

As for `c1ccc(OCCOc2ccccc2)cc1`, the outcome was inactive.

Take `O=S(=O)(O)C(F)(F)C(F)(F)OC(F)(F)C(F)(F)F`: the result was inactive.

Consider `CC(=O)c1ccc(C)cc1`, for which the outcome was inactive.

As to `CCCO[Si](OCCC)(OCCC)OCCC`, the result was inactive.

Regarding `O=C(O)C(F)(F)OC(F)(F)C(F)(F)OC(F)(F)C(F)(F)C(F)(F)C(F)(F)F`, the result was inactive.

As for `CCn1cc(C(=O)O)c(=O)c2ccc(C)nc21`, the result was inactive.

The term AC50 denotes the concentration at which the activity in the assay is half-maximal. `OCC(F)(OC(F)(F)C(F)(OC(F)(F)C(F)(F)C(F)(F)F)C(F)(F)F)C(F)(F)F` (stereo not drawn): the AC50 was 5 µM (active) and 4.79 µM (active).

As to `CC(C)CCCC(C)(C)O`, the outcome was inactive.

For `CCCCN(CCO)CCO`, the outcome was inactive.

In the case of `CC(C)(CO)CO`, the result was inactive.
